# Laboratory results as given in PubChem BioAssay (EPA / NIEHS).
# Records with an inconclusive call do not appear. Calls of active or inactive are those of the source. How the source made its calls, unless noted: active means hit-call score of the fitted dose curve at least 0.9, where 1 is the maximum; inconclusive means response in the unintended direction; inactive means score below 0.9.
# Legend:
# [1] = target: Retinoic acid receptor alpha (Homo sapiens) (UniProt P10276); assay: ATG_DR5_RAR_CIS: Attagene CIS-FACTORIAL HepG2 Assay for human Retinoic Acid Receptor Alpha (RARE), DR5 submotif (AID 2282934; active means hit-call score of the fitted dose curve at least 0.9, where 1 is the maximum; inactive means score below 0.9); conditions: HepG2 Attagene cis-factorial RARE DR5 reporter, mRNA; actives raise or lower the signal
# Sequence of Retinoic acid receptor alpha (Homo sapiens) (P10276 whole entry, looked up): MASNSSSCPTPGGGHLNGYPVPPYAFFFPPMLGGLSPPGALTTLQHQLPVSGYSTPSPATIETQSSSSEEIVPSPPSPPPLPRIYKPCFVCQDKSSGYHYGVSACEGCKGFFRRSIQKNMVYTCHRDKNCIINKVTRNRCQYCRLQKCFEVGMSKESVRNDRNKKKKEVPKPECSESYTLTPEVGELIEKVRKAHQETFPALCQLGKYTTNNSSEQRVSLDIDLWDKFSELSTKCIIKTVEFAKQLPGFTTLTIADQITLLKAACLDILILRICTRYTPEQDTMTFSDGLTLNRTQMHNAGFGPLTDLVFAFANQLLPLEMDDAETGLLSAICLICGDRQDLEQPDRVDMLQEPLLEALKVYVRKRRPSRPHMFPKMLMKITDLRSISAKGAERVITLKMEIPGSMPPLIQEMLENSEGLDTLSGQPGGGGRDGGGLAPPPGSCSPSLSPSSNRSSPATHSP
# Outline: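 HepG2, transient cis-reporter transfection, 24 h exposure. mRNA readout: RT-PCR, FAM label, HpaI cut, capillary electrophoresis. DMSO baseline, gain/loss fitting.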
# [2] = target: Bile acid receptor (Homo sapiens) (UniProt Q96RI1); assay: ATG_IR1_CIS: Attagene CIS-FACTORIAL HepG2 Assay for human Nuclear Receptor Subfamily 1 Group H Member 4 (NR1H4), IR1 submotif (AID 2282946; active means hit-call score of the fitted dose curve at least 0.9, where 1 is the maximum; inactive means score below 0.9); conditions: IR1 reporter transcription, actives raise or lower the signal
# Sequence of Bile acid receptor (Homo sapiens) (Q96RI1 whole entry, looked up, the tested form may be a part): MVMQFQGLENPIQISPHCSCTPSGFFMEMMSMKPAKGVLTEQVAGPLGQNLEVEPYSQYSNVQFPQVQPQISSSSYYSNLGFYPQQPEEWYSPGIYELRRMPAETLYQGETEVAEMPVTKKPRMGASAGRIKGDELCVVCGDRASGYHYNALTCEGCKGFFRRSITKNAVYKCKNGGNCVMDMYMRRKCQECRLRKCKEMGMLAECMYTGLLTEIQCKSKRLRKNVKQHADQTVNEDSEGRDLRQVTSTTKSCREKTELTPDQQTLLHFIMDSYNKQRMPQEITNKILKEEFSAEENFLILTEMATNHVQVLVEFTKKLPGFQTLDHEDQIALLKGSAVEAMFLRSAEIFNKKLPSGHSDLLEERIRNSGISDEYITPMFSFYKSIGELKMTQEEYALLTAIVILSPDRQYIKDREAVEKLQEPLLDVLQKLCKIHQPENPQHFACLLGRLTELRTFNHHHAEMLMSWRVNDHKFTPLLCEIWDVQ
# Outline: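 Cells (human HepG2) carry transiently transfected cis-promoter reporter transcription units. Compounds are incubated 24 h, total RNA is reverse-transcribed and amplified, and labelled fragments are resolved by capillary electrophoresis. Curves use DMSO as baseline.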
# [3] = target: Nuclear receptor subfamily 1 group I member 3 (Homo sapiens) (UniProt Q14994); assay: ATG_CAR_TRANS: Attagene TRANS-FACTORIAL HepG2 Assay for human Constitutive Androstane Receptor (CAR) (AID 2282969); conditions: HepG2 Attagene TRANS-FACTORIAL CAR reporter;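 further: activators raise reporter mRNA above DMSO so AC50 marks induction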
# Sequence of Nuclear receptor subfamily 1 group I member 3 (Homo sapiens) (Q14994 whole entry, looked up, the tested form may be a part): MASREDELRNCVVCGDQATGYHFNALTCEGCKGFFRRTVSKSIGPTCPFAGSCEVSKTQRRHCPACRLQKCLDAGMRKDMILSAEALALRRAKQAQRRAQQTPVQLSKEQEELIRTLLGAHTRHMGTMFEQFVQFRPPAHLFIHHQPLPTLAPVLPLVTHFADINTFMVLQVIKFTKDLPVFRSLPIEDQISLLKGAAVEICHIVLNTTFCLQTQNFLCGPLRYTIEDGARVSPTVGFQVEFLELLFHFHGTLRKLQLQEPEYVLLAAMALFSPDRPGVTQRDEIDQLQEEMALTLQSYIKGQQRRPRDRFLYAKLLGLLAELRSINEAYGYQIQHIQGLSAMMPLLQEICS
# Outline: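 Readout is reporter mRNA induction, quantified by fluorescent primer extension and capillary electrophoresis after RT-PCR. Cells were HepG2 transiently carrying chimeric NR-Gal4 constructs with GAL4-UAS reporters, treated for 24 h; activity scored upward from DMSO.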
# [4] = ATG_GAL4_TRANS: Attagene TRANS-FACTORIAL HepG2 Assay for GAL4 (Internal Marker) (AID 2282976); conditions: HepG2 Attagene TRANS GAL4 internal marker reporter
# Outline: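 Liver HepG2 line bearing multiplexed GAL4-UAS reporter constructs; 24 h chemical treatment. Transcripts were quantified as fluorescent fragments on capillary electrophoresis after RT-PCR and HpaI cut, with activity fitted upward from DMSO.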
# [5] = target: Oxysterols receptor LXR-alpha (Homo sapiens) (UniProt Q13133); assay: ATG_LXRa_TRANS: Attagene TRANS-FACTORIAL HepG2 Assay for human Liver X Receptor alpha (LXRa) (AID 2282980); conditions: HepG2 Attagene TRANS reporter, LXRa transactivation
# Sequence of Oxysterols receptor LXR-alpha (Homo sapiens) (Q13133 whole entry, looked up, the tested form may be a part): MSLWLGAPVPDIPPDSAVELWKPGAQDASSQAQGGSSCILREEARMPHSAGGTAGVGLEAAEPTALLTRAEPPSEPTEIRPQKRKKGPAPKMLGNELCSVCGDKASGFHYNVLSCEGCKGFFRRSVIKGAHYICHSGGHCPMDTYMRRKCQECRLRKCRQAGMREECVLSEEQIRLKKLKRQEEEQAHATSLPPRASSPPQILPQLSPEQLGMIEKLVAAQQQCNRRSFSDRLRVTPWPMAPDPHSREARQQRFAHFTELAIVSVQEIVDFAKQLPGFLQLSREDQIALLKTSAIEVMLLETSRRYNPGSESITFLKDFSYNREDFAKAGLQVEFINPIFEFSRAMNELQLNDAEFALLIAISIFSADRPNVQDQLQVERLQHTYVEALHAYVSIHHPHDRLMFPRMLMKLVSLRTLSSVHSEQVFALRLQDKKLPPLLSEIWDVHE
# Outline: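 In this multiplexed TRANS system, compounds act on HepG2 cells carrying GAL4-UAS reporter units and a receptor-GAL4 fusion for 24 h. Induced reporter RNA is amplified, fluorescently labelled and sized by capillary electrophoresis, with DMSO as baseline.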
# [6] = target: Oxysterols receptor LXR-beta (Homo sapiens) (UniProt P55055); assay: ATG_LXRb_TRANS: Attagene TRANS-FACTORIAL HepG2 Assay for human Liver X Receptor beta (LXRb) (AID 2282981); conditions: HepG2 Attagene TRANS GAL4-LXRb reporter, mRNA
# Sequence of Oxysterols receptor LXR-beta (Homo sapiens) (P55055 whole entry, looked up, the tested form may be a part): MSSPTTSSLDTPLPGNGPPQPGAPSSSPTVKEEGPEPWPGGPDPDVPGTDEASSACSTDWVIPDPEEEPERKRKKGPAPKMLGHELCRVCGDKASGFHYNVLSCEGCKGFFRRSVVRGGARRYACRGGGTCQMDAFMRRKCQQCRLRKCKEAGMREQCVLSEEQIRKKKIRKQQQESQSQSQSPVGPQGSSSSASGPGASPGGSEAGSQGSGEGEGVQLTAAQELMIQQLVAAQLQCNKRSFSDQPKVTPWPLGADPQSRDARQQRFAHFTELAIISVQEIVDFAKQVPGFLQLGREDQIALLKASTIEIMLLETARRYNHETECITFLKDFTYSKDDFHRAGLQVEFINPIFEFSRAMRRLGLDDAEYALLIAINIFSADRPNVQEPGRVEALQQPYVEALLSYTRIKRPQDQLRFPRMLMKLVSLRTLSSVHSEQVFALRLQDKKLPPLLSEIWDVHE
# Outline: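 Transient transfection HepG2 (multiplexed RTUs, GAL4-UAS); NR-Gal4 chimera; 24 h exposure; RNA → RT-PCR → 6-FAM primer extension → HpaI → CE; increase vs DMSO.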
# [7] = target: human Peroxisome Proliferator-activated Receptor alpha (PPARa), PPARA (gene 5465) (UniProt Q07869); assay: ATG_PPARa_TRANS: Attagene TRANS-FACTORIAL HepG2 Assay for human Peroxisome Proliferator-activated Receptor alpha (PPARa) (AID 2283001);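 on AC50: potency for gain of reporter signal over DMSO so agonist or activator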
# Sequence of human Peroxisome Proliferator-activated Receptor alpha (PPARa), PPARA (gene 5465) (Q07869 whole entry, looked up, the tested form may be a part): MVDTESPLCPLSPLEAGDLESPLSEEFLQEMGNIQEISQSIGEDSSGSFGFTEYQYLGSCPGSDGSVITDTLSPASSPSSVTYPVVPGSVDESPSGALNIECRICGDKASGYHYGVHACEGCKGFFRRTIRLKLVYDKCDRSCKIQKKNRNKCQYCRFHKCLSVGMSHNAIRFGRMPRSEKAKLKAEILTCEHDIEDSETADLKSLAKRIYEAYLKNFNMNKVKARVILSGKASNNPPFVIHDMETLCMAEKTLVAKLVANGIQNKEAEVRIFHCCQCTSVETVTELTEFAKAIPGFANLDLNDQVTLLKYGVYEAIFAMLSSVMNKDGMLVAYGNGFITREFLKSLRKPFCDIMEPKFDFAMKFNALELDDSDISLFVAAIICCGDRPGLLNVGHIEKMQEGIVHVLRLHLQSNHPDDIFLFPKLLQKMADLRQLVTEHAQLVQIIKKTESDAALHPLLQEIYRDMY
# Outline: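 Read-out is fluorescence of reporter cDNA fragments resolved by capillary electrophoresis after RT-PCR. Human HepG2 liver cells carried transfected PPARa-Gal4 chimera and GAL4-UAS reporter units, treated 24 h; activity scored as increase over DMSO.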
# [8] = target: human RAR-related Orphan Receptor gamma (RORg), RORC (gene 6097) (UniProt P51449); assay: ATG_RORg_TRANS: Attagene TRANS-FACTORIAL HepG2 Assay for human RAR-related Orphan Receptor gamma (RORg) (AID 2283011)
# Outline: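 Chimeric RORg-Gal4 transactivation in transfected HepG2; 24 h exposure; RT-PCR/capillary electrophoresis readout of reporter mRNA, DMSO baseline.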
# [9] = target: human Thyroid Receptor alpha (THRa1), THRA (gene 7067) (UniProt P10827); assay: ATG_THRa1_TRANS: Attagene TRANS-FACTORIAL HepG2 Assay for human Thyroid Receptor alpha (THRa1) (AID 2283014)
# Sequence of human Thyroid Receptor alpha (THRa1), THRA (gene 7067) (P10827 whole entry, looked up, the tested form may be a part): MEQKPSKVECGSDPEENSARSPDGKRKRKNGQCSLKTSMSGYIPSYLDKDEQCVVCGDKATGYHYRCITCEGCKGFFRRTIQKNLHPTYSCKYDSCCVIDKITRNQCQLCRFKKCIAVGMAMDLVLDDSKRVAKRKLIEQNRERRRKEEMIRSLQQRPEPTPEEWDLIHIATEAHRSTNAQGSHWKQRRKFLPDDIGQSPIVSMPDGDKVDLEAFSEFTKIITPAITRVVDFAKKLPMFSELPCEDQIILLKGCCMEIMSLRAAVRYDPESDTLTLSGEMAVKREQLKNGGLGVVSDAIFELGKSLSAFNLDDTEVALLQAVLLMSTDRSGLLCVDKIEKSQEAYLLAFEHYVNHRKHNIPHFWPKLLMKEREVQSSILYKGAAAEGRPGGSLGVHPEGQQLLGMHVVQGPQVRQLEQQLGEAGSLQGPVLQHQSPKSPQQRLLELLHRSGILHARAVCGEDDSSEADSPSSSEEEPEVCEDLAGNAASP
# Outline: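 Measured here is mRNA from a GAL4-UAS reporter in transfected HepG2 cells carrying a Gal4-fused receptor, 24 h post-dose. DMSO served as negative control and baseline.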
# [10] = TOX21_p53_BLA_p3_viability: Viability Assessment in the Tox21 HCT-116 p53 Agonism Beta-lactamase Assay, Phase 3 (AID 2283593);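 further: cells exposed to compound for 16 h before reading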
# Outline: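 Cellular ATP was quantified by CellTiter-Glo luminescence, read after 30 min at room temperature. Beforehand, HCT116 cells (4000/well) received compound 5 h post-seeding, 217-fold diluted from DMSO, then incubated 16 h at 37C.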
# [11] = ACEA_ER_AUC_viability: ACEA Biosciences xCELLigence Real-Time Cell Analysis on Estrogen Receptor Agonism for Viability (AID 2283782);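 further: continuous compound exposure with impedance area under curve over 80 h; hit means loss of impedance signal meaning reduced cell growth or viability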
# Outline: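 T-47D; phenol red-free RPMI1640 + 10% CS-FBS; 8 conc., 1:4 serial, max 100 uM final, ≤0.5% DMSO; n = 2; continuous exposure; impedance monitored to 80 h post-dose; AUC vs DMSO.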
# [12] = target: human RAR-related Orphan Receptor beta (RORb), RORB (gene 6096) (UniProt Q92753); assay: ATG_RORb_TRANS: Attagene TRANS-FACTORIAL HepG2 Assay for human RAR-related Orphan Receptor beta (RORb) (AID 2283010)
# Sequence of human RAR-related Orphan Receptor beta (RORb), RORB (gene 6096) (Q92753 whole entry, looked up, the tested form may be a part): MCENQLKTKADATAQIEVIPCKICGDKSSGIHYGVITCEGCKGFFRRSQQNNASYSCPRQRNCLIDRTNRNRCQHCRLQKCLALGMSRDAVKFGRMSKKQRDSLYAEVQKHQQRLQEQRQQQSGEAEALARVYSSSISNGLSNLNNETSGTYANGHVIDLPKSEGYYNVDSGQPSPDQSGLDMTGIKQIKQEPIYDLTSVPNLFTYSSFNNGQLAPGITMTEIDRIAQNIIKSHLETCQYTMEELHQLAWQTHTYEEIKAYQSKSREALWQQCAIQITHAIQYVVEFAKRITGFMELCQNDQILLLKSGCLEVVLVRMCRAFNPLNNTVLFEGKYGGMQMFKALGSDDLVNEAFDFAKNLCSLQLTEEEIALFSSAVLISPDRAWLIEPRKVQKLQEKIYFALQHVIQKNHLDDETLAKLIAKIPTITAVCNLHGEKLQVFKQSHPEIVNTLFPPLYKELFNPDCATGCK
# Outline: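 HepG2 cells transiently transfected with GAL4-UAS reporter units expressing chimeric NR-Gal4 protein; reporter mRNA measured 24 h after dosing by RT-PCR, 6-FAM labelling and capillary electrophoresis. Gain-of-signal fitted relative to DMSO baseline.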
# [13] = ATG_PPRE_CIS: Attagene CIS-FACTORIAL HepG2 Assay for human Peroxisome Proliferator-activated Response Element (PPRE) (AID 2282958; active means hit-call score of the fitted dose curve at least 0.9, where 1 is the maximum; inactive means score below 0.9); conditions: HepG2 PPRE cis-element reporter, Attagene transcription factor profiling; actives raise or lower the signal
# Outline: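 HepG2, transient MRTU transfection (cis promoter elements, endogenous TFs). 24 h dosing. RNA → oligo(dT) RT → PCR → 6-FAM primer extension → HpaI digest → CE. Bidirectional fit vs DMSO.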
# [14] = target: Glucocorticoid receptor (Homo sapiens) (UniProt P04150); assay: ATG_GR_TRANS: Attagene TRANS-FACTORIAL HepG2 Assay for human Glucocorticoid Receptor (GR) (AID 2282978); conditions: HepG2 Attagene TRANS GR reporter, mRNA transcription;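 further: activators score as hits since higher reporter transcript over DMSO is fitted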
# Sequence of Glucocorticoid receptor (Homo sapiens) (P04150 whole entry, looked up, the tested form may be a part): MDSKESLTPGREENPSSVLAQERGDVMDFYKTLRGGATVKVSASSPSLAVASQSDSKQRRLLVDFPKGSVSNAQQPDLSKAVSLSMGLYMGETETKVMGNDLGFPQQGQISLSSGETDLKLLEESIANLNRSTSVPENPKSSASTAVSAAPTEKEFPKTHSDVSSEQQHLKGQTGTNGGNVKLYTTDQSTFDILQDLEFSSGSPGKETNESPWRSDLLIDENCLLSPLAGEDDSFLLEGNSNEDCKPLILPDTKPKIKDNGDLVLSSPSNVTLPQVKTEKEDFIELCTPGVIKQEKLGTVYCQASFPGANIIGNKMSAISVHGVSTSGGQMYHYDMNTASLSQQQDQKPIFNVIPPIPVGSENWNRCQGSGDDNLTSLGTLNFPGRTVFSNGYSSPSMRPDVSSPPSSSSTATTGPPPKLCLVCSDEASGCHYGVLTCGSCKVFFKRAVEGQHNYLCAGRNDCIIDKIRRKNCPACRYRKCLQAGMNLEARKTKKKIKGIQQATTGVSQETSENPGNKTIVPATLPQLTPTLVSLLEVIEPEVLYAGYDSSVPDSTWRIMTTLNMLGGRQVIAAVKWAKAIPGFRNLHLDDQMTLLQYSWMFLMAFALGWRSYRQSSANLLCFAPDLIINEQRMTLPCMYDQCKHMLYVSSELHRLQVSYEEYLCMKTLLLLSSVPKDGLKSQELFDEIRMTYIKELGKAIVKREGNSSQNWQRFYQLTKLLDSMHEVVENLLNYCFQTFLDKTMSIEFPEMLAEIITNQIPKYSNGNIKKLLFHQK
# Outline: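 Fluorescent capillary-electrophoresis quantitation of reporter mRNA is the readout, taken 24 h after dosing human HepG2 cells carrying transiently transfected GAL4-UAS reporter units activated by chimeric NR-GAL4 fusions; activity scored as induction over DMSO.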
# [15] = target: Nuclear receptor subfamily 4 group A member 2 (Homo sapiens) (UniProt P43354); assay: ATG_NURR1_TRANS: Attagene TRANS-FACTORIAL HepG2 Assay for human Nuclear Receptor Related Protein 1 (NURR1) (AID 2282985); conditions: HepG2 Attagene TRANS reporter, mRNA readout
# Outline: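 Transient transfection of HepG2, human liver cells, with multiple GAL4-UAS reporter transcription units. Cells dosed 24 h, RNA isolated, reverse-transcribed, PCR-amplified, FAM-labelled, HpaI-digested, sized by capillary electrophoresis. DMSO served as negative control.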
# [16] = target: Peroxisome proliferator-activated receptor gamma (Homo sapiens) (UniProt P37231); assay: ATG_PPARg_TRANS: Attagene TRANS-FACTORIAL HepG2 Assay for human Peroxisome Proliferator-activated Receptor-gamma (PPARg) (AID 2283007)
# Sequence of Peroxisome proliferator-activated receptor gamma (Homo sapiens) (P37231 whole entry, looked up, the tested form may be a part): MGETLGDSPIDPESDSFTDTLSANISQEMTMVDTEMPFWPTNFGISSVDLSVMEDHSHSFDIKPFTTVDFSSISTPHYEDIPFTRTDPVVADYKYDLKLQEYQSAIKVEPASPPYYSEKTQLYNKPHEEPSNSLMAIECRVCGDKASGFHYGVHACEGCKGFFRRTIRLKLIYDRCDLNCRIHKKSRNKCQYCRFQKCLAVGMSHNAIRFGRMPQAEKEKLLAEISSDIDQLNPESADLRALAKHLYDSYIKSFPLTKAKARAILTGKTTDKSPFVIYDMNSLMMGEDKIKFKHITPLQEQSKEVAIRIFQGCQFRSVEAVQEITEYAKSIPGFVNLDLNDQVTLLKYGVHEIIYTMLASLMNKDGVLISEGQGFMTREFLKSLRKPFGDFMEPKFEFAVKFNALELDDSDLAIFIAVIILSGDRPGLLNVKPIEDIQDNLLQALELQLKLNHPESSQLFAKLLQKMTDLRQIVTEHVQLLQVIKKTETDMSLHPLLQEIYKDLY
# Outline: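 Transient transfection of HepG2 with GAL4-UAS-driven reporter units; chemical dosing 24 h; total RNA → oligo(dT) RT → PCR with reporter primers → 6-FAM primer extension → HpaI digest 2 h 37 C → capillary electrophoresis. Positive direction vs DMSO.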
# [17] = TOX21_p53_BLA_p4_viability: Viability Assessment in the Tox21 HCT-116 p53 Agonism Beta-lactamase Assay, Phase 4 (AID 2283597);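 further: hits lower the luminescence signal meaning cytotoxicity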
# Outline: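 Luminescent ATP readout (CellTiter-Glo, 30 min, room temperature) in the same wells as the p53 bla ratio. HCT116 cells were treated for 16 h at 37C with DMSO-dissolved compounds.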
# [18] = TOX21_p53_BLA_p5_viability: Viability Assessment in the Tox21 HCT-116 p53 Agonism Beta-lactamase Assay, Phase 5 (AID 2283600)
# Outline: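 Seeded cells (4000/well) settle 5 h before compound addition. Plates then incubate 16 h at 37C, receive FRET substrate for 2 h, and finally CellTiter-Glo, with luminescence measured after a 30 min room-temperature incubation.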
# [19] = CCTE_Harrill_HTTr_Viability_MCF7: CCTE's 6-hour Cell Viability Assessment for the High-Throughput Transcriptomics (HTTr) Platform, in MCF-7 cells cultured in DMEM + 10% fetal bovine serum, Harrill Lab (AID 2284010; active means hit-call score of the fitted dose curve at least 0.9, where 1 is the maximum; inactive means score below 0.9)
# Outline: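 MCF-7 cells in DMEM + 10% FBS, 384-well, exposed 6 h to an eight-point dilution series. Membrane integrity scored by high-content imaging of propidium iodide exclusion; bidirectional fit versus DMSO.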
# [20] = CCTE_Harrill_HTTr_Apoptosis_MCF7: CCTE's 6-hour Apoptosis Assessment for the High-Throughput Transcriptomics (HTTr) Platform, in MCF-7 cells cultured in DMEM + 10% fetal bovine serum, Harrill Lab (AID 2284011; active means hit-call score of the fitted dose curve at least 0.9, where 1 is the maximum; inactive means score below 0.9)
# Outline: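 Apoptosis in MCF-7 cells grown in DMEM with 10% fetal bovine serum was scored after a six hour exposure by high content imaging of caspase-3/7 activation (CellEvent Caspase 3/7 Green), with DMSO serving as negative control and baseline.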
smiles,measurement,setting,value
CN1CCCC1,outcome,[1],inactive
same,outcome,[2],inactive
same,outcome,[3],inactive
same,outcome,[4],inactive
same,outcome,[5],inactive
same,outcome,[6],inactive
same,outcome,[7],inactive
same,outcome,[8],inactive
same,outcome,[9],inactive
same,outcome,[10],inactive
same,outcome,[11],inactive
CC(=O)OC(C)(C)Cc1ccccc1,outcome,[1],inactive
same,outcome,[2],inactive
same,outcome,[4],inactive
same,outcome,[5],inactive
same,outcome,[6],inactive
same,outcome,[7],inactive
same,outcome,[12],inactive
same,outcome,[8],inactive
same,outcome,[10],inactive
same,outcome,[11],inactive
c1cc(N(CC2CO2)CC2CO2)ccc1Cc1ccc(N(CC2CO2)CC2CO2)cc1 (stereo unspecified),outcome,[1],inactive
same,AC50,[2],27.6 µM (active)
same,outcome,[13],inactive
same,outcome,[4],inactive
same,outcome,[14],inactive
same,outcome,[5],inactive
same,AC50,[15],70.9 µM (active)
same,outcome,[16],inactive
same,outcome,[10],inactive
same,outcome,[17],inactive
same,outcome,[18],inactive
C=C(C)C(=O)OCCCCCC,outcome,[1],inactive
same,outcome,[13],inactive
same,outcome,[4],inactive
same,outcome,[14],inactive
same,outcome,[5],inactive
same,outcome,[6],inactive
same,outcome,[7],inactive
same,outcome,[16],inactive
same,outcome,[12],inactive
same,outcome,[17],inactive
same,outcome,[18],inactive
C=C(C)C(=O)OCC1CCCO1 (stereo unspecified),outcome,[1],inactive
same,outcome,[2],inactive
same,outcome,[3],inactive
same,outcome,[14],inactive
same,outcome,[6],inactive
same,outcome,[7],inactive
same,outcome,[10],inactive
same,outcome,[18],inactive
same,outcome,[11],inactive
N#CCN(CC#N)CCN(CC#N)CC#N,outcome,[4],inactive
same,outcome,[14],inactive
same,outcome,[10],inactive
same,outcome,[18],inactive
same,outcome,[11],inactive
CCCCCCC1CCCC(=O)O1 (stereo unspecified),outcome,[1],inactive
same,outcome,[4],inactive
same,outcome,[14],inactive
same,outcome,[5],inactive
same,outcome,[15],inactive
same,AC50,[7],27.3 µM (active)
same,outcome,[10],inactive
same,outcome,[17],inactive
same,outcome,[18],inactive
same,outcome,[11],inactive
COc1cccc(OC)c1C(=O)O,outcome,[3],inactive
same,outcome,[5],inactive
same,outcome,[6],inactive
same,outcome,[8],inactive
same,outcome,[17],inactive
same,outcome,[18],inactive
same,outcome,[11],inactive
CN(C)Cc1cc(C(C)(C)C)c(O)c(C(C)(C)C)c1,outcome,[1],inactive
same,outcome,[13],inactive
same,outcome,[5],inactive
same,outcome,[6],inactive
same,outcome,[16],inactive
same,outcome,[10],inactive
same,outcome,[17],inactive
same,outcome,[18],inactive
O=C(O)/C=C\C(=O)O,outcome,[4],inactive
same,outcome,[14],inactive
same,outcome,[6],inactive
same,outcome,[15],inactive
same,outcome,[12],inactive
same,outcome,[9],inactive
same,outcome,[19],inactive
same,outcome,[20],inactive
CC(=O)c1nccs1,outcome,[1],inactive
same,outcome,[13],inactive
same,outcome,[3],inactive
same,outcome,[14],inactive
same,outcome,[5],inactive
same,outcome,[6],inactive
same,outcome,[16],inactive
same,outcome,[9],inactive
same,outcome,[10],inactive
C=CCOC(=O)C(=C)C,outcome,[1],inactive
same,outcome,[4],inactive
same,outcome,[14],inactive
same,outcome,[7],inactive
same,outcome,[12],inactive
same,outcome,[10],inactive
same,outcome,[17],inactive
same,outcome,[11],inactive
C=CN1CCCCCC1=O,outcome,[4],inactive
same,outcome,[5],inactive
same,outcome,[7],inactive
same,outcome,[8],inactive
same,outcome,[10],inactive
C/C=C(\C)C(=O)OCC/C=C\CC,outcome,[1],inactive
same,outcome,[2],inactive
same,outcome,[3],inactive
same,outcome,[4],inactive
same,outcome,[5],inactive
same,outcome,[15],inactive
same,outcome,[8],inactive
same,outcome,[18],inactive
same,outcome,[11],inactive
